PHOSPHO1 block = PHOSPHO1 (human) inhibition; recombinant PHOSPHO1, absorbance phosphatase assay; hit rate 1.1% among 290,000; inhibition, % at 13.3 µM; AID 1565; in the data active = inhibition above about 60%
PvdQ acylase = P. aeruginosa PvdQ acylase inhibition; purified PvdQ acylase, fluorescence plate reader; inhibition, % at 10 µM; hit rate 0.063% among 340,000; AID 488965; in the data active = inhibition above about 30%, passing the limit was not always enough; inconclusive = no clear call, values can overlap the other calls;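 note: 0% = vehicle neutral wells and 100% = reference inhibitor wells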
p-CIP stab down = compounds decreasing mouse p/CIP protein stability | decrease of EGFP signal, % at 10 µM | Q05BA5 | hit rate 0.01% among 290,000 | F442A p/CIP-EGFP cells, EGFP fluorescence, 16 h;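 active = EGFP signal decrease of at least 30% at 10 µM or well 3 SD below plate mean, unless failing retest; inactive = the rest, including hits failing retest or dose response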
Target sequence (Q05BA5 1-1403): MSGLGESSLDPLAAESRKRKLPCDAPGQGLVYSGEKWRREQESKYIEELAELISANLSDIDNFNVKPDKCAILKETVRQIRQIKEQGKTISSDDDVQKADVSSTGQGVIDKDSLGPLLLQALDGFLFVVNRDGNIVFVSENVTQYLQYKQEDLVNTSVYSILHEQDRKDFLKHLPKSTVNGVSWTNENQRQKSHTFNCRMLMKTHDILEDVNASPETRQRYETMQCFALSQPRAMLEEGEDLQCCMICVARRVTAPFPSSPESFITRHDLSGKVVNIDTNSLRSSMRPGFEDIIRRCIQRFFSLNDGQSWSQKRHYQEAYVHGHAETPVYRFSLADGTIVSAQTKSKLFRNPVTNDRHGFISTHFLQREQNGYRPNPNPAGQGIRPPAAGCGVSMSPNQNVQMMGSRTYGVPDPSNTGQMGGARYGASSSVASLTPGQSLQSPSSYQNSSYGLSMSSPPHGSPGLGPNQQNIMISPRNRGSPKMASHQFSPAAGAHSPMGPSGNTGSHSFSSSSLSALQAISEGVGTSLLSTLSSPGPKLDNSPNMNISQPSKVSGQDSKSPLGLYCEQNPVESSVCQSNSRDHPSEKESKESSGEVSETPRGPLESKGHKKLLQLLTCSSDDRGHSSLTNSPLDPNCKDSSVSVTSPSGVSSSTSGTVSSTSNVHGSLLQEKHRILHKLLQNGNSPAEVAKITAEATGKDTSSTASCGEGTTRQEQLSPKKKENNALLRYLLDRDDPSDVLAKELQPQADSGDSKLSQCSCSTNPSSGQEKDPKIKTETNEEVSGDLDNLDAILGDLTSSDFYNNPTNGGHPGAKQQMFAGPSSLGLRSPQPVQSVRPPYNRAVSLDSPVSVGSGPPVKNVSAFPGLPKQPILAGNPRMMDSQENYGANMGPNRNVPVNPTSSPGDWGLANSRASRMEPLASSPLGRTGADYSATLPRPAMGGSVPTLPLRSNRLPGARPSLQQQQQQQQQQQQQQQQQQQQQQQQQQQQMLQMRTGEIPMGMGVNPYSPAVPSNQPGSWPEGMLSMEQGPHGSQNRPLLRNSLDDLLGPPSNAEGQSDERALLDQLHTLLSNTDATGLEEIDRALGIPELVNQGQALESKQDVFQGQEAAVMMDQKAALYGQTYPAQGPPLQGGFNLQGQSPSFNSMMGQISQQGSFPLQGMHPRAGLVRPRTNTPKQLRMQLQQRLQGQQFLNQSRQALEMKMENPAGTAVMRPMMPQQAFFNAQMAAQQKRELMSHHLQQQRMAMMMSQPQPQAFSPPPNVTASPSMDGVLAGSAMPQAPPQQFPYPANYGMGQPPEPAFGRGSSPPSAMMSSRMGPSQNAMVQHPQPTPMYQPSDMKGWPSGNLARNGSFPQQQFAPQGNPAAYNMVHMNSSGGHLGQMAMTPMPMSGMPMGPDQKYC
GASC-1 inh = blocks human GASC-1 demethylase activity; Q9H3R0; hit rate 0.069% among 330,000; inhibition, % at 2.35 µM; AID 2099; GST-JMJD2C(1-420) H3K9me3 demethylation, DELFIA europium;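 active = more than half of a compound's replicate wells show inhibition beyond 50%, single wells judged on their own value; inconclusive = some, but no more than half, of replicates pass 50% inhibition; inactive = no replicate passes 50% inhibition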;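 note: signal counts dimethyl H3K9 product captured on neutravidin plate; 0% = median of DMSO wells and 100% = 0.3 times that DMSO median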
HDAC3 inh = inhibitors of human histone deacetylase 3; O15379; recombinant HDAC3, fluorogenic peptide/trypsin coupled, fluorescence; inhibition, % at 8.3 µM; hit rate 0.15% among 320,000; in the data active = inhibition above about 26%, passing the limit was not always enough; inconclusive = no clear call, values can overlap the other calls
Mot1-301 SUMO = inhibitors of SUMOylation pathway: yeast Mot1-301 growth rescue | S. cerevisiae Mot1-301 growth rescue, ATP luminescence, 38.5C; percent above DMSO median, 100 means doubled | growth rescue, % at 18.8 µM | hit rate 1% among 320,000;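 active = every valid replicate shows activation above 250% relative to neutral control wells; inactive = the rest, any valid replicate at or below 250%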;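 note: OY570 slx delta 5 strain wells were the positive control but not used for scaling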
* = called active by the depositor; ? = inconclusive; . = no result shown; + = active, no number. Rows were chosen to be rich in hits. Some 2.2% of all compounds tested hit in one or more screens of this group.

SMILES	PHOSPHO1 block	PvdQ acylase	p-CIP stab down	GASC-1 inh	HDAC3 inh	Mot1-301 SUMO
Cc1noc(NS(=O)(=O)c2ccc(NC(=O)c3nn(-c4ccccc4)ccc3=O)cc2)c1C	8	-3	-9	5	12	-33
COc1cc(C(c2nnnn2C(C)(C)C)N2CCN(c3nc4ccccc4s3)CC2)ccc1O (centres undefined)	61*	-9	-7	-3	1	6
CC1CCCN(c2nc3ccccc3nc2C(C#N)S(=O)(=O)c2cccs2)C1 (centres undefined)	102*	-22	0	2	-6	41
COCCOCCOCCC(=O)NC1CC2CCC1(C)C2(C)C (centres undefined)	1	-14	-14	-5	-1	11
Cn1c(-c2sccc2OCc2ccccc2)n[nH]c1=S	99*	-12	-2	2	-4	9
CCCCCC(O)(c1ccc(OCC)cc1)C(CN1CCOCC1)c1ccccc1 (centres undefined)	-20	-19	-10	-5	26*	57
Cc1c(Cl)c(C(=O)NNC(=S)Nc2ccccc2)nn1C	66*	-13	7	?	-3	-4
CCNc1sc(C(=O)OCC)c(N)c1C#N	-23	-8	4	-8	4	13
COc1ccc(NC(=O)COC(=O)Cc2ccccc2[N+](=O)[O-])cc1OC	5	0	0	-2	-1	25
CCOC(=O)N1CCN(C(=O)CCC2CCCC2)CC1	10	-8	-14	176	1	14
Cn1c(C(=O)N2CCN(c3ccc(F)cc3)CC2)cc2ccccc21	14	10	-12	9	2	-29
C=CCn1c(-c2csc(-c3ccccc3)n2)n[nH]c1=S	12	9	-9	-12	3	30
O=C(NCc1ccc2c(c1)OCO2)C1CC(=O)N(C2CCCC2)C1 (centres undefined)	64*	9	-2	6	-7	1
CCOCCCn1c(-c2ccc(Cl)cc2)n[nH]c1=S	99*	-9	5	2	9	36
c1ccc2c(c1)ncn2Cc1nnc2sc(-c3ccc4c(c3)OCO4)nn12	67*	5	-13	-8	8	.
Cc1ccc(Cl)cc1-n1ncc2c(NNC(=O)c3ccco3)ncnc21	-2	-6	6	27	-5	348*
Cc1ccc(C(=O)NCCNS(C)(=O)=O)cc1	12	-7	14	-3	-2	-3
O=C(CSc1nnc(-c2ccncc2)n1-c1ccccc1)N1CCN(c2ccc(Cl)cc2)CC1	93*	-6	-4	1	3	-8
O=S(=O)(c1cccc2nsnc12)N1CCN(C/C=C\c2ccccc2)CC1	-29	1	-1	55	-7	309*
Cc1cc(OCc2nc3ccccc3s2)ccc1N	20	2	-7	7	0	65
COc1ccc(/C(O)=C2/C(=O)C(=O)N(c3ccccn3)C2c2ccc(OC)c(OC)c2)cc1 (centres undefined)	20	-13	10	-1	0	0
COc1ccc(C(=O)N/N=C\c2coc3ccccc3c2=O)cc1	39	-9	-5	-21	89*	8
CN(CC(=O)NCCc1ccc(S(N)(=O)=O)cc1)CC(=O)Nc1ccccc1C(F)(F)F	.	-19	.	1	-1	21
Cc1ccc(C(=O)Oc2ccc(-c3nnco3)cc2)o1	.	-5	.	-10	100*	-19
COc1cc(CC(=O)OCC(=O)N2CC(=O)Nc3ccccc32)cc(OC)c1OC	-4	-11	0	-13	0	-3
SMILES	PHOSPHO1 block	PvdQ acylase	p-CIP stab down	GASC-1 inh	HDAC3 inh	Mot1-301 SUMO
COc1ccc(NC(=S)Nc2cc(-c3ccccc3)[nH]n2)cc1Cl	69*	-1	-2	2	0	0
COc1ccc2cc(C(c3nnnn3CCc3ccccc3)N3CCCC(C)C3)c(=O)[nH]c2c1 (centres undefined)	82*	-25	-12	4	0	1
O=C(CSc1nc2c(c(=O)n1-c1ccc(F)cc1)SCC2)Nc1ccc2c(c1)OCO2	.	1	.	11	-5	39
Cc1cc(C)nc(NC(=O)Cc2ccc(Br)cc2)n1	23	-14	-9	-8	6	-7
CCOC(=O)c1cn(Cc2cccc(Cl)c2)c2cc(C)nn2c1=O	42	-6	-2	12	-42	3
O=c1/c(=C\c2cccn2-c2ccccc2)sc2nc3ccccc3n12	23	-11	-3	.	.	.
O=C(CN1C(=O)NC2(CCc3ccccc32)C1=O)c1ccc(Br)cc1 (centres undefined)	.	16	.	1	7	278*
N#CCc1ccc(NC(=O)c2ccc(S(=O)(=O)N3CCOCC3)cc2)cc1	38	-14	-9	-4	-1	14
Cc1ccc(C)c(Nc2nc3nonc3nc2N2CCOCC2)c1	61*	1	3	3	4	-5
C=CCNc1sc(C(=O)c2ccccc2)c(N)c1C#N	96*	-19	-7	7	3	-4
C[n+]1cnn2c1SCC1(COC1)C2	92*	-4	-9	5	-3	33
Cc1cccc(N2CCN(c3ccc(N4C(=O)CCCC4=O)cc3[N+](=O)[O-])CC2C)c1 (centres undefined)	17	-1	-10	-14	2	415*
O=C(CSc1nnc(-c2cccnc2)n1Cc1ccco1)c1ccccc1	-46	-22	-44	-5	1	19
C[n+]1ccc(/C=C/c2cccs2)cc1	74*	-15	-13	2	-4	7
CCOC(=O)c1nn(-c2ccccc2C)c(=O)c2c(N)scc12	-78	-6	-6	-1	5	8
CC(=O)c1cccc(OCc2cc(C(=O)N3CCSCC3)no2)c1	27	-17	-4	6	2	-11
Cc1ccc(-c2csc(Nc3ccc(C(=O)O)cc3)[n+]2Cc2ccccc2)cc1	62*	17	28	3	-2	-10
Cc1ccc(NC(=O)C2CCN(C(=O)c3ccc(F)cc3)CC2)nc1	.	-11	.	0	0	5
Cc1cccc(C(=O)Nc2ccc(C(=O)N3CCCCC3C)cc2)c1 (centres undefined)	58	-9	-7	-2	-1	5
Cc1cc(C(=O)COC(=O)c2ccc(N)c([N+](=O)[O-])c2)c(C)n1Cc1ccc2c(c1)OCO2	5	-10	-10	12	2	2
Cc1ccc(C(=O)CSc2ncn[nH]2)cc1	97*	-1	0	-10	22	-5
O=C(COC(=O)/C=C/c1ccco1)Nc1ccc(F)cc1Cl	-23	-17	-10	10	9	6
CCCc1c(C(=O)N/N=C(\C)c2ccc(O)cc2)nnn1-c1nonc1N	18	4	-2	-1	5	-2
